FBW7 activator = FBW7 E3 ligase activators, primary screen, biochemical, AlphaScreen, human. AID 1259310, 2017. F-box/WD repeat-containing protein 7 (Homo sapiens), Q969H0. normalized activity (activation), % at 26.1 µM. hit rate 0.13% among 650,000. AlphaScreen FBW7–phospho-cyclin E peptide binding, activator screen; in the data active = normalized activity above about 1.9%;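 also: purified mutant Fbw7 with reduced substrate affinity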
Target sequence (Q969H0 whole entry, looked up): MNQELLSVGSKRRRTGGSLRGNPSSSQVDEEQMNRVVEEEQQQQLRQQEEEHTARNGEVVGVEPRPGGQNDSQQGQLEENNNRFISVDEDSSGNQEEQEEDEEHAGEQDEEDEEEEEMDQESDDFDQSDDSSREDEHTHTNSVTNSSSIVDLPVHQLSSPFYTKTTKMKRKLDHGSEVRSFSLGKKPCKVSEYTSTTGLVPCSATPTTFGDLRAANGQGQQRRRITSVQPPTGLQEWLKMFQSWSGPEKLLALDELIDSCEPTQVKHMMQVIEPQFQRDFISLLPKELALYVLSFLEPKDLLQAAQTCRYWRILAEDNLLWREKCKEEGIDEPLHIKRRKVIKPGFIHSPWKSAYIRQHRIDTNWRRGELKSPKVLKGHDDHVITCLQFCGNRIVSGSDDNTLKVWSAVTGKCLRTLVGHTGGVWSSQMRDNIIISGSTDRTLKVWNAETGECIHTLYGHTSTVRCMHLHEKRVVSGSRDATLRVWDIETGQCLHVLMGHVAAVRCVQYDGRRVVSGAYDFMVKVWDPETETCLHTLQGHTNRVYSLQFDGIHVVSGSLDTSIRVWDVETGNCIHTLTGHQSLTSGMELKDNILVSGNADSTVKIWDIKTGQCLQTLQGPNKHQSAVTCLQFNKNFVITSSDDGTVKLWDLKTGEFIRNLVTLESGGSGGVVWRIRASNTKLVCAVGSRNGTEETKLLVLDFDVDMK
TEAD-YAP block = TEAD-YAP interaction inhibition, primary screen, TEAD-YAP interaction inhibitor project, luminescence, HEK-TIYL cells; TEAD-Gal4/YAP UAS-luciferase luminescence; inhibition, % at 9.12 µM; hit rate 1.4% among 640,000; AID 1259422, 2018; in the data active = inhibition above about 32%;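 also: 0% = median of test compound wells and 100% = reference inhibitor wells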
GPR151 activ = activators of human GPR151, primary screen, cell-based, PathHunter beta-arrestin, luminescence; G-protein coupled receptor 151 (Homo sapiens), Q8TDV0; PathHunter beta-arrestin GPR151 cells; activation, % at 11.2 µM; hit rate 1% among 650,000; AID 1508602, 2020; in the data active = activation above about 4.9%;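 also: 0% = median of compound wells and 100% = cells with positive control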
MITF primary = MITF inhibitors, primary screen, biochemical, AlphaScreen, human | inhibition, % at 2.6 µM | hit rate 0.91% among 650,000 | AlphaScreen MITF homodimerization, bead proximity signal | Microphthalmia-associated transcription factor (Homo sapiens), O75030; in the data active = inhibition above about 50%;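 also: 0% = vehicle wells with protein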
MITF confirm = MITF inhibitors, retest of hits, confirmation, biochemical, AlphaScreen, triplicate. AlphaScreen MITF homodimerization, biotin/His-MITF beads. AID 1259372, 2018. shares compounds with MITF primary. hit rate 16% among 4,700. inhibition, % at 2.6 µM;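 active = inhibition above a cutoff derived from the DMSO control wells, cut at about 28% in these data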;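 also: 0% = MITF dimer wells with DMSO only; inhibitors lower the bead chemiluminescence by keeping MITF from dimerizing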
AS interf DR = AlphaScreen optical interference compounds, dose response, counter-screen, biochemical, HTS. shares compounds with MITF primary. AlphaScreen optical interference counterscreen, cell-free. IC50, µM. hit rate 6% among 480; call rule not given here
AlphaScreen intf2 = AlphaScreen optical interference compounds, counter-screen for MITF inhibitor project, biochemical, triplicate | hit rate 7.6% among 4,700 | shares compounds with MITF primary | LysRS AlphaScreen counterscreen, signal interference | inhibition, % at 2.6 µM | AID 1259376, 2018;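 active = inhibition above a cutoff derived from the DMSO control wells, cut at about 30% in these data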
* hit, by the source's call; . = no result shown. This is a sample that favours compounds with a hit; in the whole collection about 3.4% have one here.

SMILES | FBW7 activator | TEAD-YAP block | GPR151 activ | MITF primary | MITF confirm | AlphaScreen intf2 | others
CCCc1nc2ccccc2c(NC(=O)CN2CCCC2)c1CC | 0 | -14 | 1 | 81* | 19 | -10
O=C(/C=C/c1ccco1)ON1C(=O)c2ccccc2C1=O | 0 | -3 | 0 | 56* | 35* | 1 | AS interf DR=>6.5
Cc1ccccc1Cn1c(C(=O)O)c(CNC2CC2)c2ccccc21 | 0 | 16 | 0 | 2 | . | .
c1cc2c(cc1CNCC1CCCCC1)OCO2 | 0 | -8 | -1 | 58* | 9 | 11
O=C(NC1CCN(Cc2ccccc2)CC1)c1cnc(NCc2cccnc2)s1 | 0 | 5 | -1 | -1 | . | .
CC1=CC(C)(C)N(C(=O)CNCCCN2CCOCC2)c2cc(C)ccc21 | 0 | -1 | -1 | 56* | 6 | 17
O=c1cc(/C=C/c2ccc(O)cc2)nc2nn[nH]n12 | -1 | 1 | -2 | 57* | 39* | -2 | AS interf DR=>6.5
COc1cc2c(cc1/C=C1/C(C)=C(C#N)c3nc(N)c(C#N)c(C)c31)OCO2 | 0 | -6 | 1 | -16 | . | .
COC1(OC)N=C(N)C2(C#N)C(c3cccc(C)c3)C12C#N (stereo not drawn) | 0 | 2 | 0 | 52* | 8 | -2
CCOc1ccccc1CN1CCC(N2CCC(C)CC2)CC1 | 0 | 0 | -1 | 70* | 16 | 17
Cc1ccc(CN(Cc2ccco2)C(=S)Nc2c(C)cc(C)cc2C)cc1 | 0 | -12 | -1 | -7 | . | .
CC1CCN(C(=O)CSc2nc3ccccc3c(=O)n2CCCN2CCCCC2)CC1 | 0 | -2 | 0 | 3 | . | .
Cc1ccc(-n2c(=O)c3c4c(sc3n3c(SCC(=O)c5ccc(Br)cc5)nnc23)CCCC4)cc1 | 0 | -10 | 0 | -11 | . | .
COc1cc(/C=C(\C#N)c2ccc([N+](=O)[O-])cc2)ccc1O | 0 | 5 | 1 | -14 | . | .
CN1CCN(c2ccccc2NC(=O)c2ccc([N+](=O)[O-])cc2Cl)CC1 | 1 | -8 | -2 | 21 | . | .
CC1CCCC(N2CCN(C(=O)c3ccncc3)CC2)C1 (stereo not drawn) | 0 | -5 | 2 | 53* | -6 | -5
O=C(c1ccncc1)N1CCN(Cc2ccccc2C(F)(F)F)CC1 | 0 | 0 | 0 | 69* | -12 | -5
COC(=O)CSc1nnc(-c2ccco2)n1Cc1ccco1 | 0 | 4 | 0 | 76* | 58* | 3 | AS interf DR=>6.5
Fc1ccccc1CN1CCC(N2CCCCC2)CC1 | 0 | 5 | -1 | -19 | . | .
CN(Cc1ccccc1)C1CCN(Cc2ccccc2[N+](=O)[O-])CC1 | 0 | 4 | 0 | 59* | -3 | 4
COc1ccc(-c2[nH]ncc2CNC(C)CCn2cccn2)cc1F (stereo not drawn) | 0 | -11 | 0 | 10 | . | .
O=C(Nc1ccc(Br)cc1)c1ccc(Nc2nc(-c3ccccc3)c3cc(Cl)ccc3n2)cc1 | 0 | -3 | 1 | -13 | . | .
O=c1[nH]c(N2CCOCC2)nc2c1CCN(Cc1ccc(N3CCCC3)cc1)C2 | 0 | 5 | -1 | 20 | . | .
Nc1ccc(-n2ncnc2-c2cccc(-n3ncc4cc(Nc5ccccc5F)ccc43)c2)cc1 | 0 | -11 | 1 | 3 | . | .
CCCN(CCO)Cc1ccccc1C(F)(F)F | 0 | 6 | 0 | 51* | 11 | 12
SMILES | FBW7 activator | TEAD-YAP block | GPR151 activ | MITF primary | MITF confirm | AlphaScreen intf2 | others
CC(=O)N(C(C)=O)c1ccc(-c2cnc(-c3ccc(N(C(C)=O)C(C)=O)cc3)nc2)cc1 | 0 | 0 | 1 | 5 | . | .
CCOC(=O)C1CCCN(Cc2cccc(C(F)(F)F)c2)C1 (stereo not drawn) | 0 | -3 | 1 | 52* | 9 | 11
COc1ccc(OC)c(CN2CCC(N3CCCCC3)CC2)c1 | 0 | 8 | 0 | 52* | 10 | 9
Cc1cc(C)nc(N/N=C/c2cc(Br)cc(Br)c2O)n1 | -1 | 13 | -2 | 50 | . | .
O=C(O)CCCC[C@@H]1SC[C@@H]2NC(=O)N[C@@H]21 | -1 | . | 0 | 122* | 124* | 100*
COc1ccc(OC)c(NC(=O)CN(C)CC(=O)Nc2ccccc2Br)c1 | 0 | -6 | 0 | 74* | 15 | 17
Clc1cccc(CN2CCN(Cc3ccccn3)CC2)c1 | 0 | 2 | 2 | 70* | 22 | 17
COC(=O)CSc1nnc(-c2cnccn2)n1C | 0 | -4 | 0 | 65* | 36* | 11 | AS interf DR=>6.5
O=C(NCc1ccccc1)NC1(C(=O)NCc2ccco2)CCCCC1 | 0 | 4 | -1 | 7 | . | .
CC1CCCC(N2CCN(C(=O)c3cccc(Cl)c3)CC2)C1 (stereo not drawn) | 0 | -4 | 1 | 51* | -3 | -2
COc1cc(/C=C2/SC(=O)NC2=O)cc(Cl)c1O | 0 | -5 | 1 | 26 | . | .
CN1CCC(=NNC(=O)c2c[nH]c3ccccc23)CC1 | 0 | -7 | -1 | 5 | . | .
CCN(CC)S(=O)(=O)c1ccc(N/N=C/c2ccc(F)c(F)c2)c([N+](=O)[O-])c1 | 0 | 6 | -1 | 0 | . | .
Cc1cc(Br)ccc1NCc1ccccn1 | 0 | -12 | 0 | 67* | -4 | 8
O=C(CSc1nc2[nH]ncc2c(=O)n1-c1ccc(Br)cc1)NCc1cccs1 | 0 | 9 | 0 | 54* | -9 | -10
CCOC(=O)c1c(NCCc2ccccc2)c2ccccc2[nH]c1=O | 0 | 6 | -1 | 7 | . | .
O=C(c1cccnc1)N1CCN(Cc2ccccc2F)CC1 | 0 | -1 | -1 | 56* | 0 | -4
CC(=O)Nc1cc(CNC(C)C2CC2)cc(C(=O)N2CCCC2)c1 (stereo not drawn) | 0 | -4 | 0 | -11 | . | .
CCN(CCCNC(=O)c1nn(-c2ccccc2OC)c(=O)c2ccccc12)Cc1ccccc1 | 0 | -12 | -1 | -5 | . | .
CS(=O)(=O)N(CC(=O)NCc1ccccn1)c1cccc(Br)c1 | 0 | 4 | -1 | 5 | . | .
CS(=O)(=O)N1CCN(c2ccc([N+](=O)[O-])c(N3CCN(Cc4ccccc4)CC3)c2)CC1 | 0 | 10 | 0 | 83* | -5 | -3
CN(CCC#N)C(=O)COC(=O)c1c2c(nc3ccccc13)/C(=C/c1ccco1)CC2 | 0 | -25 | 1 | 73* | 80* | -4 | AS interf DR=>6.9
CC(NC(=O)COc1ccccc1C#N)c1ccccc1 (stereo not drawn) | 0 | 3 | -1 | -6 | . | .
CCOC(=O)CCCCC(=O)c1c(C)n(C(=O)c2ccco2)c(=O)n1C(=O)c1ccco1 | -1 | -1 | 0 | 99* | 102* | 80*
O=C(CN(c1cccc(Cl)c1Cl)S(=O)(=O)c1ccccc1)NC1CC1 | 0 | -3 | -1 | -2 | . | .
CCN1CCCC1CNCc1ccccc1Cl (stereo not drawn) | 0 | 5 | -1 | 2 | . | .
